Hit rate of the full screen: of about 98,000 compounds, about 4,900 (5%) were called active. Shown is part of a subset that was picked to be rich in actives. A number with no mark means an inactive call. Cut-off read from the data, not from the text of the source: active = inhibition above about 30%; inactive = the rest.
Assay: growth inhibition of yeast control strain, primary screen, counter-screen for post-Golgi transport modulator project (AID 738)
Conditions: efflux-deficient yeast background strain, growth absorbance A615, 16 h; at 10 µM; stronger effect = higher value

| Structure (SMILES) | inhibition |
| --- | --- |
| COc1ccc(CCn2c(O)c(C=NCCCn3ccnc3)c(=O)[nH]c2=O)cc1OC | 2.05% |
| COc1ccc(C(=O)C2CN(C)CC2C(=O)c2ccc(OC)cc2)cc1 (stereo not given) | 20.5% |
| CN1CCC(N(C)Cc2cccnc2)CC1 | 7.07% |
| COc1ccc(C(=O)CC2C(=O)N(C)C(=O)N(C)C2=O)cc1 | 6.25% |
| CC[N+](CC)(CC)CCCCCCCCCC[N+](CC)(CC)CC | -4.82% |
| CCC(=NCCc1ccccc1)c1c(O)n(C2CCCCC2)c(=O)[nH]c1=O | 70.8% (active) |
| CCNc1nc2[nH]c(=O)c3c(c2s1)OC(N)=C(C#N)C3c1cccs1 (stereo not given) | 5.65% |
| Cc1ccc(N(C)C(=O)Oc2cccc3ccc(C)nc23)cc1 | 5.47% |
| CCCCn1c(O)c(C(CC)=NCc2ccco2)c(=O)[nH]c1=O | 16.6% |
| O=C(c1cc2nc(-c3ccccc3)cc(-c3ccccc3)n2n1)N1CCC2(CC1)OCCO2 | 29.5% |
| CCCCCCN=C(CC)c1c(O)n(CCCC)c(=O)[nH]c1=O | 36.3% (active) |
| O=c1c2ccccc2nc(-c2ccc(Cl)cc2Cl)n1-c1ccncc1 | 9.41% |
| CC(=O)c1ccc(OC(NC(=O)Cc2ccccc2)C(Cl)(Cl)Cl)cc1 (stereo not given) | 4.53% |
| O=[N+]([O-])c1ccc(C2C3C(c4ccccc4)=NC4(CCCCC4)N32)cc1 (stereo not given) | 18% |
| CCC(=NCCCO)c1c(O)n(-c2ccc(OC)cc2)c(=O)[nH]c1=O | 3.64% |
| OC(CNC1CCCCC1)c1ccccc1 (stereo not given) | 5.79% |
| CC(C)(C)c1ccc(CN2C(=O)CN=C(c3ccccc3)c3ccccc32)cc1 | 33.8% (active) |
| O=C(CN1CCCCC1)Nc1ccc(Br)cc1C(=O)c1ccccc1Cl | 29.2% |
| Cn1c(O)c(C=NCCCC(=O)O)c(=O)n(C)c1=O | 2.29% |
| CC(=O)Nc1ccccc1C(=O)OCC(=O)c1cccc2ccccc12 | 0.9% |
| CCOP(=S)(OCC)SCOC(=O)NCC(=O)OC | 4.53% |
| COc1ccccc1-n1c(O)c(C=NC2CC2)c(=O)[nH]c1=O | 6.8% |
| CCC(=NCc1ccco1)c1c(O)n(Cc2ccccc2)c(=O)[nH]c1=O | 15.9% |
| CCOc1ccc(CN(CCCl)CCCl)cc1C(=O)OC | 22.7% |
| CCOC(=O)C1SC2(C(F)(F)C(F)F)CC1(O)c1c(c(OC)c3occc3c1OC)O2 (stereo not given) | 33.6% (active) |
| CC(=O)c1c(O)n(C2CCCCCC2)c(=O)[nH]c1=O | 19.8% |
| COc1cc(Cn2c(N)c(C(=O)NCc3ccco3)c3nc4ccccc4nc32)cc(OC)c1OC | 7.01% |
| Cc1ccc(Cn2c(C)c3cnn(CC(=O)N4CCC5(CC4)OCCO5)c(=O)c3c2C)cc1 | -1.49% |
| Cc1nc2ccccn2c1P(=S)(N1CCCCC1)N1CCCCC1 | 49.1% (active) |
| N#Cc1ccc(Cn2cc(C(=O)c3ccco3)c3ccccc32)cc1 | 38.7% (active) |

From PubChem BioAssay AID738 (SRMLSC, 2007)
